DRD3 antagonist: antagonists of human D3 dopamine receptor; P35462; AID 652054; D3R cells, DiscoveRx beta-arrestin luminescence, antagonist mode; hits give low values; max response, negative = inhibition, %; 2.5% of 360,000 active; in the data active = max response below about -50%; inconclusive = no clear call, values can overlap the other calls; also: % is scaled to controls: 0 for no effect and ±100 for the full control effect
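Cells plated overnight at 1500 cells/well, then exposed to library compounds with dopamine controls for 90 minutes at 37 degrees C. DiscoveRx reagent added for 30–60 minutes at room temperature; luminescence read, quantitative HTS format.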
D1 antag: antagonists of human D1 dopamine receptor | activity change, negative = inhibition, % at 10 µM | P21728 | 3.2% of 360,000 active | HEK293 TREx D1 cells, calcium flux, dopamine EC80; hits give low values; in the data active = activity change below about -30%; also: % is scaled to controls: 0 for no effect and ±100 for the full control effect
Target sequence (P21728 whole entry, looked up): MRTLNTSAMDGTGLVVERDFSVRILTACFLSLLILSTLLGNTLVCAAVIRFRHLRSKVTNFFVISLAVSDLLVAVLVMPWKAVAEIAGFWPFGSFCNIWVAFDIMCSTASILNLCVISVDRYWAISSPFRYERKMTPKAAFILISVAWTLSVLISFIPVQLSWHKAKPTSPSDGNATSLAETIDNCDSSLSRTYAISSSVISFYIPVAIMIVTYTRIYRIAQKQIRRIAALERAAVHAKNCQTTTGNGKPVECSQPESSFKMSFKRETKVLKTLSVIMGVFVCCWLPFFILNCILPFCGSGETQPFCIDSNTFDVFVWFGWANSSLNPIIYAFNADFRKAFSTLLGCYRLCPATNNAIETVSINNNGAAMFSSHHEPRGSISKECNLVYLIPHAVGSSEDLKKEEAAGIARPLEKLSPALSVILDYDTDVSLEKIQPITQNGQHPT
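Antagonism measured as reduced calcium response to an EC80 dopamine addition following 180 s compound pre-read; cells were inducible HEK293 Trex D1 plated overnight at 30 C, read kinetically at 1 cycle/sec.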
D1 PAM: enhances dopamine response at the human D1 receptor | potentiation, % at 10 µM | 0.036% of 360,000 active | HEK293 TREx D1 cells, calcium flux, dopamine EC20 potentiation; in the data active = potentiation above about 30%; also: 0% is about no effect
D3 ag: agonists of human D3 dopamine receptor. P35462. D3R DiscoveRx beta-arrestin cells, luminescence, 90 min. max activation, %. 0.58% of 410,000 active; in the data active = max activation above about 30%; also: 0% is about no effect
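Agonist mode: compounds and dopamine controls were applied to plated cells for 90 min at 37 degrees C after an overnight attachment at 1500 cells/well. Luminescent read-out followed 30 - 60 minutes at room temperature with DiscoveRx detection reagent.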
D1 agonist: activates the human D1 dopamine receptor | P21728 | HEK293 T-REx D1 cells, calcium flux, agonist mode | activation, % at 2 µM | 1% of 360,000 active | AID 504660; in the data active = activation above about 30%; also: 0% is about no effect
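Agonism was scored from calcium flux recorded over 180 s (1 read/s) after pintool compound addition, following a 10-cycle baseline. Cells were inducible force-coupled HEK293 TREx D1, plated overnight at 30 C and loaded with no-wash calcium dye.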
* = called active by the depositor; ? = inconclusive; · = not tested or not shown. In the library only some 6% were active in any assay of this set; here they are far more common.

SMILES | DRD3 antagonist | D1 antag | D1 PAM | D3 ag | D1 agonist
Cn1c(CN2CCCC2)c(C#N)c2ccccc21 | -86* | 1 | -5 | -12 | 1
COc1ccc(-c2nc(C#N)c(N3CCC(C(N)=O)CC3)o2)cc1 | 38 | -5 | 0 | 7 | 3
CC(=O)Nc1ccc2c(c1)nc(CN1CCCC1)n2C | -50* | 0 | -3 | -33 | 3
CN1C(=O)/C(=C/c2cccc(Cl)c2)Sc2ccc(C(=O)NCc3cccnc3)cc21 | 3 | -40* | -10 | -5 | 12
COc1cc(Cl)ccc1OC1(C)CCN(Cc2cccc(OC)c2OC)C1 (centres undefined) | -61* | · | · | -11 | ·
COC(=O)c1c(-c2ccc(S(C)(=O)=O)cc2)sc2cc(OC)ccc12 | 67 | · | · | 31* | ·
O=C1N=C(N2CCOCC2)S/C1=C/c1ccc(-c2ccccc2Cl)o1 | -24 | 4 | 2 | -2 | 2
COc1cc(OC)c(N(C)C(=O)Nc2cn(CC(C)C)c(=O)c3ccccc23)cc1Cl | · | 5 | -5 | -1 | -1
CCn1c(-c2ccccc2)c[nH]c1=S | -8 | -11 | -3 | 3 | 4
COc1ccccc1OCC(O)Cn1c(=N)n(Cc2ccccc2)c2ccccc21 (centres undefined) | -16 | -62* | -9 | -4 | 47*
O=C(/C=C/c1ccccc1)N1CCN(CCN2C(=O)c3cccc4cccc(c34)C2=O)CC1 | -96* | -13 | -4 | -16 | -1
COc1ccc(C2CC(=O)c3cc(-c4nc(-c5cccc([N+](=O)[O-])c5)cs4)c(=O)n(-c4ccccc4C)c3C2)cc1 (centres undefined) | · | 12 | -1 | -12 | 0
C/C(=N\NC(=O)c1cc(Br)ccc1O)c1cccs1 | -3 | -12 | -8 | -5 | 32*
O=C(NCc1ccccc1)c1onc(CSc2ccccc2)c1C(=O)NCC1CC1 | -8 | -51* | -2 | -17 | 46*
CCn1cc(/C=C(\NC(=O)c2ccccc2F)C(=O)N2CCOCC2)c2ccccc21 | -4 | -34* | -7 | 0 | 0
CCc1sc(C(=O)N2CCCN(C)CC2)cc1Br | -21 | 10 | -2 | -22 | 2
Cc1ccc(C(=O)c2cc([N+](=O)[O-])ccc2N2CC(C)OC(C)C2)cc1 (centres undefined) | ? | 5 | 3 | -7 | 2
Cc1ccccc1C(=O)Nc1cccc(C(=O)OCc2cc(=O)n3c4c(sc3n2)CCCC4)c1 | · | -8 | 1 | -14 | 1
OCCCNc1ccccc1 | · | · | · | -9 | ·
CCc1ccccc1NC(=O)Nc1cccs1 | 11 | -9 | -5 | 6 | 5
COc1ccc(/C=C/C(=O)OCC(=O)NCCC2=CCCCC2)cc1 | 3 | -37* | -4 | -9 | 8
Cc1cc(C(=O)Nc2ncn[nH]2)ccc1[N+](=O)[O-] | -10 | 2 | -4 | 34* | 4
CCN(CC)C(=O)Nc1ccc(C(=O)OC)cc1 | -69* | -3 | -2 | 0 | 1
Cc1ccc(C(NC(=O)C2CCN(CCCOc3ccccc3)CC2)c2ccccn2)cc1 (centres undefined) | -115* | · | · | -12 | ·
Cc1cccc2sc(N(Cc3cccnc3)C(=O)C3CCCCC3)nc12 | · | · | 0 | -20 | 4
SMILES | DRD3 antagonist | D1 antag | D1 PAM | D3 ag | D1 agonist
COCCCNC(=O)c1ccc(-c2nc(CS(=O)(=O)c3ccc(C)cc3)c(C)o2)cc1 | · | -10 | -2 | -8 | -1
Cc1cccc2c1-c1sc(C(=O)Nc3cccc([N+](=O)[O-])c3C)cc1CO2 | -17 | -6 | -14 | -29 | 31*
Cc1nnsc1SC(C)C(=O)O (centres undefined) | 16 | -50* | -6 | -1 | 5
Cc1ccc(S(=O)(=O)N(C)c2ccc(OCC(=O)Nc3nc(-c4ccccc4)cs3)cc2)cc1 | 4 | -37* | -7 | 1 | 7
CC(C)Cn1c(-c2ccc(Br)cc2)c[nH]c1=S | 0 | 41 | -12 | -31 | 43*
CN1CCN(/C(=N\O)c2nonc2N)CC1 | -68* | -42* | -10 | -7 | 5
COc1ccc(-n2c(SCC(=O)NCC3CCCO3)nc3c([nH]c4ccccc43)c2=O)cc1 (centres undefined) | -10 | -31* | -2 | -6 | 0
CCC/C(=N\NC(=O)c1csc(C)c1C)c1cccs1 | -51* | 6 | -14 | -10 | 2
C#CCOCCOCCOCCNc1nc(N2CCN(C(=O)[C@H](Cc3cc4ccccc4[nH]3)n3cc([C@@H](N)C(C)CC)nn3)CC2)nc(N2CCN(C(=O)[C@H](CCCCN)n3cc([C@@H](N)CO)nn3)CC2)n1 (some centres undefined) | · | -35* | -4 | · | 0
CC(C)C(=O)NNC(=O)CSc1ncnc2c1cnn2-c1ccccc1Cl | 16 | -20 | -4 | 2 | 2
O=C(N/C=C\c1ccccc1)NCc1ccc(Cl)cc1 | -15 | -31* | -2 | -2 | 3
CCc1ccccc1NC(=S)NC1CC2CCC(C1)N2Cc1ccc(F)cc1 (centres undefined) | -90* | 5 | -6 | -20 | 14
c1ccc(CNc2nc(NCc3ccccc3)c3ccccc3n2)cc1 | -11 | -35* | 3 | -5 | 38*
O=C(c1ccccc1)c1coc2c1C(=O)c1ccccc1C2=O | -13 | -10 | -3 | -7 | 2
Cc1ccc(OC(=O)c2cccc(S(=O)(=O)N3CCN(C)CC3)c2)c(Br)c1 | 11 | -32* | -10 | 0 | 6
CC(=O)Oc1ccc2ccccc2c1C(NC(=O)C(C)C)c1cccc([N+](=O)[O-])c1 (centres undefined) | -20 | 21 | -3 | -2 | -1
CC(C)(C)CNC(=O)C1(C)CCN1C(=O)C1(c2ccccc2)CC1 (centres undefined) | 0 | · | · | -6 | ·
COc1ccc(-c2ccccc2)cc1NC(=O)[C@@H]1O[C@H](CO)[C@@H](O)[C@H]1O | -5 | · | · | -1 | ·
COc1ccc(C(=O)NC(C)CCc2ccccc2)cc1 (centres undefined) | -11 | -2 | -1 | -6 | 0
O=C(CCC1COc2ccccc2O1)Nc1ccc(Cl)cn1 (centres undefined) | -52* | -25 | -3 | 0 | 3
